For some assays here: Results with a measured potency or affinity are listed apart.
How the values were obtained:
Parameters in all cases: scale not given: direction of the effect not stated beside the values
[1] = target: Protein translocase subunit SecA (Escherichia coli (strain K12)) (UniProt P10408); assay: Assay to Identify E. coli SecA ATPase Inhibitors; format: functional; settings: 30 µM
[2] = target: T1, Ubiquitin-activating enzyme e1, putative (Leishmania donovani (strain BPK282A1)) (UniProt E9BSI1); assay: Leishmania donovani Ubiquitin Activating Enzyme (LdE1); format: functional; settings: 30 µM
T1 sequence (whole entry): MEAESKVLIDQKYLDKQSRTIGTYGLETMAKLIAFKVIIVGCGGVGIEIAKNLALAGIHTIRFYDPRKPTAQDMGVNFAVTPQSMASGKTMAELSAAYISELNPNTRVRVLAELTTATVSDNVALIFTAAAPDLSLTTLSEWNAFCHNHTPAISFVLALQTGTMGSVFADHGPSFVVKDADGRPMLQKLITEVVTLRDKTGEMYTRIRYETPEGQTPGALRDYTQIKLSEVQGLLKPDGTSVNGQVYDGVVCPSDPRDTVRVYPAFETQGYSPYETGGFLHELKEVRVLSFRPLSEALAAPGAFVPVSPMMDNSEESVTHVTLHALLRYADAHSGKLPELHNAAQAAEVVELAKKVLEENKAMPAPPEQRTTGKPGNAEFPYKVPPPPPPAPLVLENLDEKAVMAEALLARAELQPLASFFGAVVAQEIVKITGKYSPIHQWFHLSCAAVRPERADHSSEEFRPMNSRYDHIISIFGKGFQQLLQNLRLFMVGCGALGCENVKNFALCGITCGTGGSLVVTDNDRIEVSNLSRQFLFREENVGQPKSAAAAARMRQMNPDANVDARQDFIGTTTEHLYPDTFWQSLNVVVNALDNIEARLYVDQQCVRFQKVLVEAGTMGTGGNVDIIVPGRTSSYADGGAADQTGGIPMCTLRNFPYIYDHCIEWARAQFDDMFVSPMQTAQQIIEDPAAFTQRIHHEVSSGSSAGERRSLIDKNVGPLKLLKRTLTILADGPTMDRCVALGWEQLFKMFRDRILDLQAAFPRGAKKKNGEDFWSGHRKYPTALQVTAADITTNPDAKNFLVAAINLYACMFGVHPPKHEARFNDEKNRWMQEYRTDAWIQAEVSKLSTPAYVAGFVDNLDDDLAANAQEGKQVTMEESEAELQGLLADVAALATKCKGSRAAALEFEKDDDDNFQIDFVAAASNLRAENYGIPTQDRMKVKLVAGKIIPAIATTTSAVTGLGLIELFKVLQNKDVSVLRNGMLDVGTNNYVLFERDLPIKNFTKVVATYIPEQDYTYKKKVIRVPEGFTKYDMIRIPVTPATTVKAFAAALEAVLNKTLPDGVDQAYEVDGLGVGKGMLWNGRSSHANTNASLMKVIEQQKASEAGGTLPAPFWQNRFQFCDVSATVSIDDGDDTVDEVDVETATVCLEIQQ

[3] = target: Sialic acid-binding Ig-like lectin 9 (Homo sapiens) (UniProt Q9Y336); assay: Hs-Siglec9 ALPHAscreen SOP 20170721; settings: 10 µM
Trypanosoma cruzi = assay: Trypanosoma cruzi phosphomannomutase and mannose-1-phosphate guanylyltransferase assay; format: functional; settings: 10 µM
[4] = target: T2, Arginase-2, mitochondrial (Homo sapiens) (UniProt P78540); assay: in vitro enzyme assay to detect the production of urea directly proportional to the activity of Arginase II; format: functional; settings: 33.3 µM; further: in the data most compounds retested in dose-response had high values
T2 sequence (whole entry): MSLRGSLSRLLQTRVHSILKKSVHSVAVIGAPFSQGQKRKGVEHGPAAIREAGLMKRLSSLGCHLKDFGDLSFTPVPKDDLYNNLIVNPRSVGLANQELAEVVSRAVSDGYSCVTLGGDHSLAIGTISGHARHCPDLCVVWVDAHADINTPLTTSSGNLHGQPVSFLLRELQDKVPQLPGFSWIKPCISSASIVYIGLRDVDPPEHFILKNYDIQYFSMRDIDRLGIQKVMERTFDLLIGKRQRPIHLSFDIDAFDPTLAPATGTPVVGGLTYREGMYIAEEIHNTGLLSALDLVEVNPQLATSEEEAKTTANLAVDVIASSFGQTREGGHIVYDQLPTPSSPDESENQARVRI

[5] = target: T3, Proteasome subunit beta (Trypanosoma cruzi) (UniProt O96673); assay: Trypanosoma cruzi proteasome chymotrypsin-like activity (TcProtChymo) assay.; further: in the data most compounds retested in dose-response had high values; format: functional; settings: 9.37 µM
T3 sequence (whole entry): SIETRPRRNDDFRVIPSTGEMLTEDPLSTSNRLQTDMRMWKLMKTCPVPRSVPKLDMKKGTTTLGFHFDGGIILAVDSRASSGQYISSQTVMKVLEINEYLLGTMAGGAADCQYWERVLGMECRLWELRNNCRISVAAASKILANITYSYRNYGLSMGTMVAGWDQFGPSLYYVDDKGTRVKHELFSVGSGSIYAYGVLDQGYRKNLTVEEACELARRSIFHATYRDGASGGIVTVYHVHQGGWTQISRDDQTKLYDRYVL

Homo sapiens = species on record: Homo sapiens; assay: To identify inhibition of the IFN signalling (Jak-Stat) pathway via expression of an eGFP reporter gene under the control of an IFN-stimulated response element (ISRE) containing MxA promoter.; format: functional; settings: 30 µM
[6] = target: T4, Tyrosyl-tRNA synthetase, putative (Trypanosoma cruzi (strain CL Brener)) (UniProt Q4DSP6); assay: Trypanosoma cruzi tyrosyl tRNA synthetase (TcYRS) _High Tyrosine SOP; format: functional; settings: 30 µM; further: in the data most compounds retested in dose-response had high values
T4 sequence (whole entry): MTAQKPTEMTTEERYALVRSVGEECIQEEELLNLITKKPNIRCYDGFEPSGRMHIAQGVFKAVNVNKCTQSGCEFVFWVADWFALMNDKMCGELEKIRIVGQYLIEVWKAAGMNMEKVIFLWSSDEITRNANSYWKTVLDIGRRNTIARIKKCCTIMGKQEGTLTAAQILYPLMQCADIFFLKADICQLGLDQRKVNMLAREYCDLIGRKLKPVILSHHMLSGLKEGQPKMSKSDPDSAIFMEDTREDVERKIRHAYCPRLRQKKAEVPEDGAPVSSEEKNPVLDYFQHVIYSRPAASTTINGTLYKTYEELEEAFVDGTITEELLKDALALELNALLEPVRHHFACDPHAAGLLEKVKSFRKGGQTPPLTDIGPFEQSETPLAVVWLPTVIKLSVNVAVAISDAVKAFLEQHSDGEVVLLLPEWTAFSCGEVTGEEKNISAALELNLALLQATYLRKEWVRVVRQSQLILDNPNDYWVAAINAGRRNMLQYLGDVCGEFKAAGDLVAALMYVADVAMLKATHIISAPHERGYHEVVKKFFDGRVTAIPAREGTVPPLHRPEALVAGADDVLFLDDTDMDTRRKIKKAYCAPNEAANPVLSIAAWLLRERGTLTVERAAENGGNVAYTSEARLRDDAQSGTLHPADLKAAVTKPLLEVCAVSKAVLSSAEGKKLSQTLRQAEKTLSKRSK

[7] = target: T4, Tyrosyl-tRNA synthetase, putative (Trypanosoma cruzi (strain CL Brener)); assay: Trypanosoma cruzi tyrosyl tRNA synthetase (TcYRS) SOP; format: functional; settings: 30 µM
[8] = target: Chromo domain-containing protein 1 (Saccharomyces cerevisiae (strain ATCC 204508 / S288c) (Baker's yeast)) (UniProt P32657); assay: ScCHD-1 Enzyme Inhibition Assay; format: functional; settings: 30 µM; further: in the data most compounds retested in dose-response had high values
Chain of Chromo domain-containing protein 1 (Saccharomyces cerevisiae (strain ATCC 204508 / S288c) (Baker's yeast)) (P32657 whole entry, the tested form may be a part): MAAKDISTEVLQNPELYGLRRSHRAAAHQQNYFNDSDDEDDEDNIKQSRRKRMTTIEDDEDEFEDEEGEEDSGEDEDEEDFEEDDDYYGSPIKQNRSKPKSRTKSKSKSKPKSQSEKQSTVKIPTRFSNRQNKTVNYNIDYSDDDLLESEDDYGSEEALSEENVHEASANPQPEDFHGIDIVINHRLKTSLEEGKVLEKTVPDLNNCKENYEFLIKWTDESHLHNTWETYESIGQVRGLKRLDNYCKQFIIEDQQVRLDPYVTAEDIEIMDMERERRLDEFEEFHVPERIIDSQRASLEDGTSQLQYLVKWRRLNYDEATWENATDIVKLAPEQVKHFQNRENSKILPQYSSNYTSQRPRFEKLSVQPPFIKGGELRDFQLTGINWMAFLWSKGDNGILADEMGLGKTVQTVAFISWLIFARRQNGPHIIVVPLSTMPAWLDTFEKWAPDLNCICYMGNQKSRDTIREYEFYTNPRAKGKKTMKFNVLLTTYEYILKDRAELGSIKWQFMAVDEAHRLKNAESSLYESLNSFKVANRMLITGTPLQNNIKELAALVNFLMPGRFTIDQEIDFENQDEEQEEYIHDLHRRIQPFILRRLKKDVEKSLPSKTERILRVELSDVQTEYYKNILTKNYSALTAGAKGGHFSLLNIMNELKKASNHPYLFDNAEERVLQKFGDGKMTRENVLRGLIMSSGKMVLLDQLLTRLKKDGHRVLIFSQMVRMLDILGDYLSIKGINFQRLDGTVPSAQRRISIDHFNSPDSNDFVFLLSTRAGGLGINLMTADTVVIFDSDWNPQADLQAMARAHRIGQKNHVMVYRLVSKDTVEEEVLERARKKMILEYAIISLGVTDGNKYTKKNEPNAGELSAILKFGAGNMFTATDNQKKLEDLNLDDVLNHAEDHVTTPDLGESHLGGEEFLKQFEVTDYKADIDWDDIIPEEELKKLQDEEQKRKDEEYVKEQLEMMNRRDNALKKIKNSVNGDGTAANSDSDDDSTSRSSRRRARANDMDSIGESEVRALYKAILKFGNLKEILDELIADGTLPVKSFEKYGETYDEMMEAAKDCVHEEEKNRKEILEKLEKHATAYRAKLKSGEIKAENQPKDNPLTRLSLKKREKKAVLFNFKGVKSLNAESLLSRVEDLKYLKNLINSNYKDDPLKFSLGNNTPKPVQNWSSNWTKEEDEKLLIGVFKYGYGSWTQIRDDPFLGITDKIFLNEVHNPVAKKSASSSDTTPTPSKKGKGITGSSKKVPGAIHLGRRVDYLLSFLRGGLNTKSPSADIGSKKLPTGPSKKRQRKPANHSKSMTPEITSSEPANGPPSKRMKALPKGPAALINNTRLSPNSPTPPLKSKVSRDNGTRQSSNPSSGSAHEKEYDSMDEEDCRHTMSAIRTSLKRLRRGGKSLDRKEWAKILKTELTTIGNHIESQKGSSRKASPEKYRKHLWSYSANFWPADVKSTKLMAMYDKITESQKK

Chain of Protein translocase subunit SecA (Escherichia coli (strain K12)) (P10408 whole entry): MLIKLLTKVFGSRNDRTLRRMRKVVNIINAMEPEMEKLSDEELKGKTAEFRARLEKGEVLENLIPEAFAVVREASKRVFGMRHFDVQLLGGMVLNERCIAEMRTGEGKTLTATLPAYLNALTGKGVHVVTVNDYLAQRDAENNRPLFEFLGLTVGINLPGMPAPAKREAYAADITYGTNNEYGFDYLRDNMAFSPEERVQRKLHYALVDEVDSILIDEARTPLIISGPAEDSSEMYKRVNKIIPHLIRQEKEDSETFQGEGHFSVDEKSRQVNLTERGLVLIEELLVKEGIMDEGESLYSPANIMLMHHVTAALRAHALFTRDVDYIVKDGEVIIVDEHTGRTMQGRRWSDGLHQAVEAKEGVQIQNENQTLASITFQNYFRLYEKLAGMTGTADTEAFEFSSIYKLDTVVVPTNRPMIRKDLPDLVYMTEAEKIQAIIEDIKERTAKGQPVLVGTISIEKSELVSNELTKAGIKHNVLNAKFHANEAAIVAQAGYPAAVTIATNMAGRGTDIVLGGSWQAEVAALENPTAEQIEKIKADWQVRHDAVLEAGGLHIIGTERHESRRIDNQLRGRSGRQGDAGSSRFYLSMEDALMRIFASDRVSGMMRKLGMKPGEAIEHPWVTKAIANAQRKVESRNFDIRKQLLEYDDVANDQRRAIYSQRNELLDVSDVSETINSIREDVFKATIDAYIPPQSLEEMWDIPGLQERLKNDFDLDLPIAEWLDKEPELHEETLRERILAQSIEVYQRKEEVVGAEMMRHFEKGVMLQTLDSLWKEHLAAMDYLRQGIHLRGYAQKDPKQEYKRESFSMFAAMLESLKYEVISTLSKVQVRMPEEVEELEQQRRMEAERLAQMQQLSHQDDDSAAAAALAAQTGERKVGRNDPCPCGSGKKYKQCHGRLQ
Chain of Sialic acid-binding Ig-like lectin 9 (Homo sapiens) (Q9Y336 whole entry): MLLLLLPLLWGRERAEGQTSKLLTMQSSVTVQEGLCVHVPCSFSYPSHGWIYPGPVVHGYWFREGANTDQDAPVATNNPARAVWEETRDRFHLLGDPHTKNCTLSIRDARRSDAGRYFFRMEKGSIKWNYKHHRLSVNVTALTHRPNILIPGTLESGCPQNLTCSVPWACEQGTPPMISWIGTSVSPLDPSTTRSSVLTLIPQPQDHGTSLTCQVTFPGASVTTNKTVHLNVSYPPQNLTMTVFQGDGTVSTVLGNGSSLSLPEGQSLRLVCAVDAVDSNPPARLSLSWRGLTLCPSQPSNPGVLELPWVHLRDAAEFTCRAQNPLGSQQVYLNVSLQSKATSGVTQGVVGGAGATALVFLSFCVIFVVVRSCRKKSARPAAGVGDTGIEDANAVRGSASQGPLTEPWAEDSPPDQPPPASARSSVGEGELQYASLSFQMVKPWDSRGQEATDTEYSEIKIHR

Row | SMILES | Percent Effect [1] [%] | Percent Effect [2] [%] | Percent Effect [3] [%] | Percent Effect (Trypanosoma cruzi) [%] | Percent Effect [4] [%] | Percent Effect [5] [%] | Percent Effect (Homo sapiens) [%] | Percent Effect [6] [%] | Percent Effect [7] [%] | Percent Effect [8] [%]
1 | CCN(Cc1cccc2c1OCO2)C(=O)NC1CC1 | -0.28 | 13 | 9.18 | 1.68 | -7.17 | 1.75 | 3.66 | 3.92 | 28.2 | -7.71
2 | Cc1cc(C)n(CC2CCCCN2CCCS(N)(=O)=O)n1 (stereo not given) | 1.22 | 18.7 | -2.13 | -2.01 | 4.88 | 12.8 | 8.38 | -0.526 | 7.69 | -8.39
3 | O=C1CC2(CCN(Cc3ccoc3)C2)CN1c1ccc2c(c1)OCO2 (stereo not given) | -7.31 | 1.3 | -0.448 | 1.85 | 0.81 | 4.68 | 4.43 | 7.89 | 10.3 | -0.51
4 | N#Cc1c(C2CC2)cc(-c2ccc(O)cc2)nc1N | -6.18 | 2.7 | 3.32 | -1.46 | 4.54 | 23.6 | 48.6 | -0.532 | 7.32 | -2.85
5 | Cc1ccc(CNC(=O)N2CCN(Cc3ccsc3)CC2)n1C | -3.87 | 2.67 | -1.44 | -5.42 | -5.76 | 14.5 | 15.6 | 2.63 | -17.9 | -19.4
6 | COCCN1CCCC1c1nccnc1Nc1nc(C)cs1 (stereo not given) | -2.72 | 12 | 5.33 | -2.56 | 3.98 | 7.55 | 21.3 | 9.52 | 15 | -24.9
7 | CCn1c(C)cc(C(=O)N2CCCC(n3nc(C)nc3C)C2)c1C (stereo not given) | -5.54 | 12.8 | -10.5 | 7.23 | -0.41 | 4.35 | 4.11 | 1.44 | 10.8 | -5.05
8 | Cc1ccc(Cl)cc1N1CCC(CNC(=O)CCn2ccnn2)C1 (stereo not given) | -2.11 | 12.8 | -5.81 | -2.35 | 8.61 | 15.8 | 24.6 | 5.26 | 18.1 | 0.402
9 | COC(=O)C1CCN(C(=O)c2ccc(NS(C)(=O)=O)c(C)c2)CC1 | -3.21 | -5.41 | -1.94 | -2.04 | -0.35 | 10.3 | -0.596 | 3.72 | 0 | 0.629
10 | Cc1cnn(C2CCCN(C(=O)c3cc(C4CC4)on3)C2)c1 (stereo not given) | -4.9 | 10.3 | -6.25 | 5.16 | 0.82 | -0.939 | -0.883 | 4.31 | 10.8 | -1.27
11 | c1cnnc(N2CCCC(NCc3nnc(-c4ccco4)o3)C2)c1 (stereo not given) | -0.0972 | 25.6 | -15.5 | 1.03 | -0.82 | 25.2 | -0.0242 | 9.09 | 22.9 | -1.66
12 | N#Cc1ccccc1OCCN1CCn2c(nnc2C2CC2)C1 | 1.03 | 2.67 | -0.123 | -0.602 | -0.444 | 5.85 | -1.08 | 2.63 | 2.56 | -0.472
13 | CC(c1cccc(S(N)(=O)=O)c1)N(C)CCc1ccccc1 (stereo not given) | -0.406 | 20.8 | -4.37 | -0.933 | -4.3 | 10.9 | 13.6 | 6.86 | 16.5 | -9.02
14 | CC(Cn1cccn1)NC(=O)N1CCN(Cc2cccs2)CC1 (stereo not given) | -1.74 | 18.7 | -3.71 | 5.42 | -3.1 | 17.4 | 12.5 | 2.63 | 12.8 | 71.3
15 | Cc1ccc2oc(C(=O)N3CCC(C(=O)N4CCCC4)CC3)cc2n1 | -3.66 | 7.69 | 1.13 | 2.35 | 6.56 | -0.768 | 7.89 | 9.09 | 18.1 | -0.651
16 | Cn1ccc(CN2CCC(NC(=O)Cc3ccccc3)CC2)cc1=O | -2.78 | 5.13 | -5.06 | 6.85 | 2.87 | 6.74 | -7.1 | 7.18 | 13.2 | -3.86
17 | CN1CCC/C1=N\S(=O)(=O)c1ccc(NC(=O)c2ccc(F)cc2)cc1 | 1.02 | 26 | 3.66 | 6.34 | 28.5 | 9.82 | 14.2 | 5.88 | 28.2 | -9.94
18 | Cc1ccc(CCC(=O)N2CCCC(n3cncn3)C2)c(C)c1 (stereo not given) | -4.25 | 8 | 2.16 | -6.02 | 0.444 | 2.63 | -1.21 | 5.79 | 2.56 | 1.81
19 | O=C(CCN1CCCN(c2nccs2)CC1)NCC1CCCCC1 | -2.39 | 5.33 | 1.99 | -3.61 | 0 | 9.41 | 3.1 | 6.84 | 7.69 | -5.72
20 | CCO[C@@H]1CO[C@@]2(CCCN(S(=O)(=O)c3cccnc3)C2)C1 | -2.66 | 11.7 | -9.59 | -4.97 | 3.64 | 18.3 | 6.27 | 5.79 | 5.13 | 2.99
21 | Cc1ccc(S(=O)(=O)N2CCOc3ccccc32)cc1C(N)=O | -0.964 | 10.3 | -14.2 | -4.79 | -2.87 | 10.5 | 34.9 | 0.478 | 8.43 | 17.3
22 | CCCN(CC)C(=O)c1cc2c(c3ccccc3n2C)n1C(=O)N(C)C | -6.54 | 11.7 | 4.77 | 0.292 | 4.05 | 6.27 | -7.65 | 6.84 | 10.3 | -0.293
23 | O=C(CN1CCCC(Cn2cncn2)C1)NCCOc1ccccc1 (stereo not given) | 3.17 | -2.67 | 2.29 | -1.41 | 5.32 | 4.67 | 6.94 | 0.526 | 0 | -6.78

— ChEMBL document CHEMBL3988442, “University of Dundee, Small-Polar-MMV Screening Library” (2021)
